# In PubChem BioAssay AID777 (Sanford-Burnham Center for Chemical Genomics, 2007):
# Among all 96,000 compounds or so, about 19,000 (20%) were called active.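 The calls were made as follows: active = blocking of liver enzyme CYP2C9 beyond about 50% at 5 µM (limit read from the data); inactive = the rest.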 Only a sample is shown.
# Target: Cytochrome P450 2C9 (Homo sapiens) (UniProt P11712)
# Assay: blockers of cytochrome P450 2C9 activity – biochemical, luminescence, ADME assay, primary screen (AID 777)
# Settings: CYP2C9 Supersomes, luciferin-H conversion, at 5 µM, hits give high values
# Chain of Cytochrome P450 2C9 (Homo sapiens) (P11712 whole entry, looked up): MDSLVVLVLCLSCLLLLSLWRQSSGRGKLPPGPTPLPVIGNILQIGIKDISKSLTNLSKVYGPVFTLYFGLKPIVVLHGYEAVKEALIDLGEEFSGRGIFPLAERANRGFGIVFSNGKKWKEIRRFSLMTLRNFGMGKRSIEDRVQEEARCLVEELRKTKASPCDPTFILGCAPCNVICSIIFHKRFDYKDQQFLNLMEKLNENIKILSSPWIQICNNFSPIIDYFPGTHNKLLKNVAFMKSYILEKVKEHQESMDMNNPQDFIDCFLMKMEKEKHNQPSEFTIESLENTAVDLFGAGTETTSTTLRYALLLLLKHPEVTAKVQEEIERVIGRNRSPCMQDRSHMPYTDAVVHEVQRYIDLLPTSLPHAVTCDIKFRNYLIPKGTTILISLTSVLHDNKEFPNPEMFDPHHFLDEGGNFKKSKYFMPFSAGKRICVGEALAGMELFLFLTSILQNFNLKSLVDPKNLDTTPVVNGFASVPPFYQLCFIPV
row,Structure (SMILES),inhibition
1,CCOC(=O)C1=C(C)NC(=O)N(C(C)=O)C1c1ccc(Cl)cc1 (stereo not drawn),74.3% (active)
2,O=C(c1ccco1)N1CCN(C(=O)C2CCCN(S(=O)(=O)c3cccc4nsnc34)C2)CC1 (stereo not drawn),12.6% (inactive)
3,COC(=O)c1sc(NC(=O)c2csc3c2CCCC3)nc1C,-7.3% (inactive)
4,Cc1cccc(N2CCN(C(c3ccccc3)c3nnnn3CC3CCCO3)CC2)c1C (stereo not drawn),37.3% (inactive)
5,Cc1noc(COc2ccccc2OCC(O)CNC(C)(C)C)n1 (stereo not drawn),26.1% (inactive)
6,O=C(CSCc1ccc(Cl)cc1)N1CCCCC1,-83.2% (inactive)
7,Cc1nn(Cc2ccc(F)cc2)c(C)c1NC(=O)c1noc2c1CCc1ccccc1-2,-1.9% (inactive)
8,CN(c1nc2ccccc2n2c(-c3ccco3)nnc12)S(=O)(=O)c1ccccc1,15.3% (inactive)
9,N#CCSc1nc2ccc(N3CCOCC3)cc2c(=O)n1CCc1ccccc1,30.9% (inactive)
10,COCCn1c(=O)[nH]c2cc(C(=O)NCc3cccnc3)ccc2c1=O,-1.7% (inactive)
11,Cc1noc(C)c1S(=O)(=O)N(CC(=O)NCc1ccc(Cl)cc1)c1ccc2c(c1)OCO2,68.9% (active)
12,CCN1CC=C2C(C#N)=C(N)C(C#N)(C#N)[C@H](c3ccoc3)[C@H]2C1,-2.3% (inactive)
13,Cc1cc(C)nc(N(C#N)CC(=O)Nc2ccccc2)n1,7.1% (inactive)
14,CS(=O)(=O)Nc1ccc(C(=O)N2CCCC2)cc1,17.2% (inactive)
15,CCOc1ccc(-c2nnc(-c3ccco3)o2)cc1,31.6% (inactive)
16,Oc1ccccc1CNc1ncc(Br)cc1Br,-39.9% (inactive)
17,N#C/C(=C\c1ccccc1)c1n[nH]c(Cn2cncn2)n1,27% (inactive)
18,O=c1c(-c2ccc3c(c2)OCCO3)c(C(F)(F)F)oc2cc(O)cc(O)c12,87.3% (active)
19,CN(C)/C=C1/C(=O)Nc2ccccc21,-12.8% (inactive)
20,CCC(C)NC(=O)c1cc(Cl)ccc1OC (stereo not drawn),-166% (inactive)
21,Cc1nc2cc(NC(=O)CSc3nc4c(C)cccc4cc3C#N)ccc2s1,25.5% (inactive)
22,O=C(C1CCN(S(=O)(=O)c2cccs2)CC1)N1CCCCCC1,34.9% (inactive)
23,CSCCC(NC(N)=O)C(=O)N(C)CC(=O)Nc1ccc(C)cc1 (stereo not drawn),-21.5% (inactive)
24,C=CCn1c(CC(=O)Nc2cccc(OC)c2)nnc1SCC(=O)NC1CCCCC1,10% (inactive)
25,CCn1cc(C(=O)N/N=C(/C)c2ccc(F)cc2)c(=O)c2cc(F)c(N3CCCC3)cc21,5.7% (inactive)

row,Structure (SMILES),inhibition
1,O=C(NCc1ccco1)c1ccc(CS(=O)(=O)Cc2ccc(F)cc2)o1,40.7% (inactive)
2,Cc1nc2nc(CSc3nc4ccccc4s3)cc(=O)n2[nH]1,60.1% (active)
3,CCOc1ccc(C(CCc2ccccc2)NC(=O)c2ccc(OC)c(OC)c2)cc1OCC (stereo not drawn),76.1% (active)
4,Cc1cc(C)c(C#N)c(SCc2ccccc2C(=O)O)n1,9.5% (inactive)
5,Cc1ccc(Cn2ccc(NC(=O)C3C4CCC(C4)C3C(=O)O)n2)cc1 (stereo not drawn),13% (inactive)
6,CC(C)c1nc(-c2ccccn2)no1,3.9% (inactive)
7,CCCSc1nc2c(c(=O)n(C)c(=O)n2C)n1Cc1ccc(C)cc1,9.9% (inactive)
8,CCN(CCCNC(=O)C1CCN(S(=O)(=O)c2cnc[nH]2)CC1)c1ccccc1,81.8% (active)
9,CC(=O)c1ccc(Oc2cc(C)nc(-n3nc(C)cc3C)n2)cc1,-5% (inactive)
10,CCCC(=O)N1c2ccc(-c3csc(N)n3)cc2CC1C (stereo not drawn),34.6% (inactive)
11,Cc1[nH]n(-c2cccc(Cl)c2)c(=O)c1/C=N/n1c(C)nc2ccccc2c1=O,70.7% (active)
12,COc1ccccc1Nc1ncc(C(C)=O)c(C)n1,18.7% (inactive)
13,CSc1ccc(S(=O)(=O)NC2CCCCC2)cc1,17.8% (inactive)
14,CCCn1c(=NC(C)=O)c(C(=O)OCC)cc2c(=O)n3ccccc3nc21,17.1% (inactive)
15,OC(COCCC12CC3CC(CC(C3)C1)C2)CN1CCCCC1 (stereo not drawn),3.4% (inactive)
16,Cc1cccc2cc(CN(Cc3nnnn3Cc3ccccc3)C3CCCC3)c(=O)[nH]c12,91.5% (active)
17,CC1=NN(C(C)C)C(=O)C1,12.8% (inactive)
18,Cc1ccnc(N2CCC(C(=O)NC3CCCCCC3)CC2)n1,-45.1% (inactive)
19,CC1(C)Cc2ccccc2-c2nnc(-c3cccc(O)c3)n21,-7.5% (inactive)
20,Cc1cccc(-c2noc(-c3ccc(F)cc3)n2)c1,8.5% (inactive)
21,CS(=O)(=O)c1ccc2nc(NC(=O)C3C4C=CC(C4)C3C(=O)O)sc2c1 (stereo not drawn),-5.4% (inactive)
22,COC(=O)c1cc(NC(=O)CN2CCC(C(N)=O)(N3CCCCC3)CC2)cc(C(=O)OC)c1,13.2% (inactive)
23,CCCCc1nccn1CCn1ccnc1CCCC,-10.5% (inactive)
24,CCN(CC)CCNC(=O)C1c2ccccc2C(=O)N(C)C1c1cn(C)c2ccccc12 (stereo not drawn),1.7% (inactive)
25,COc1ccccc1-c1c(C)nn2c(C)c(C(C)=O)cnc12,3.7% (inactive)

row,Structure (SMILES),inhibition
1,CCOC(=O)c1ccc(-c2ccc(C(=O)Nc3cccnc3)o2)cc1,14.6% (inactive)
2,CCN(CC)C(=O)CSc1nnc(-c2cnccn2)n1-c1ccc(C)cc1,8.8% (inactive)
3,Cc1cc(=O)[nH]c(SCc2cccc(F)c2)n1,23.7% (inactive)
4,O=C(CSc1nc2ccccc2[nH]1)c1cccs1,29.8% (inactive)
5,COc1cccc(-c2nnc(SCCOc3ccc4c(C)cc(=O)oc4c3)o2)c1,42.3% (inactive)
6,CC(C)CC(=O)N=C1SC2CS(=O)(=O)CC2N1CCc1ccccc1 (stereo not drawn),7.8% (inactive)
7,Cc1cc(C)cc(N(CC(=O)NCC2CCCO2)S(=O)(=O)c2c(C)noc2C)c1 (stereo not drawn),64.1% (active)
8,O=C(NC1CCCCC1)n1c(=O)oc2cc(S(=O)(=O)N3CCCCC3)ccc21,-56.7% (inactive)
9,CC(=O)NC1=NC(=O)CS1,11.7% (inactive)
10,O=C1c2ccccc2C(O)N1Cc1ccccc1Cl (stereo not drawn),-6.9% (inactive)
11,O=C1NC(c2cc3c(cc2Cl)OCO3)Oc2ccccc21 (stereo not drawn),26.5% (inactive)
12,CCCN1C(=O)C(NS(=O)(=O)c2ccc(N)cc2)(C(F)(F)F)C(C(=O)OC)=C1C (stereo not drawn),-3.4% (inactive)
13,CC(C)c1ccc(Nc2ncccc2C#N)cc1,3.6% (inactive)
14,O=C(Nn1cc(C(=O)N2CCN(c3ccccc3F)CC2)c2ccccc2c1=O)c1cnccn1,20.7% (inactive)
15,COc1ccc(-c2noc(CN(C)S(=O)(=O)c3ccc(C)cc3)n2)cc1,18.8% (inactive)
16,Cc1ccc(C(=O)NC2CCN(C(=O)N3CCOCC3)CC2)cc1,-6.4% (inactive)
17,Cc1cc(NC(=O)CCC(=O)N(c2ccccc2)C(C(=O)NC2CCCC2)c2ccncc2)no1 (stereo not drawn),55.9% (active)
18,NC(=O)C1(N2CCCCC2)CCN(C(=S)Nc2ccc(Cl)cc2)CC1,20.5% (inactive)
19,Cc1oc2nc(SCC(=O)Nc3ccc(S(N)(=O)=O)cc3)nc(NC(=O)c3ccccc3)c2c1C,15% (inactive)
20,O=C(/C=C\NCC(=O)c1ccccc1)c1ccccc1,12.9% (inactive)
21,Cc1ccc(N(CC(=O)Nc2cccc(N(C)S(C)(=O)=O)c2)S(C)(=O)=O)cc1,5.5% (inactive)
22,COCCn1c(SCc2nc3cc(OC)c(OC)cc3c(=O)[nH]2)nnc1-c1ccncc1,-18.5% (inactive)
23,Cc1cccc(Cn2c(N3CCN(c4ccccc4)CC3)nc3c2c(=O)n(C)c(=O)n3C)c1,66.1% (active)
24,Oc1ccc(-c2onc3ccc(Cl)cc23)cc1,90.2% (active)
25,CCOc1ccc(N(CC(=O)OC)S(=O)(=O)c2c(C)noc2C)cc1,24.4% (inactive)

row,Structure (SMILES),inhibition
1,CCOC(=O)c1cccc(NC(=O)CCn2nnc3ccccc32)c1,53.3% (active)
2,CCOc1cc(N2CCOCC2)c(OCC)cc1NC(=O)COC(=O)[C@H](Cc1c[nH]c2ccccc12)NC(C)=O,45.8% (inactive)
3,CCOC(=O)c1sc(N(Cc2ccccc2)C(=O)CN2C(=O)CN(C)C2=O)nc1C,57.9% (active)
4,Cc1cc(Nc2ccccc2)nc(N)n1,-6.6% (inactive)
5,CC1CCCC(NC(=O)CSc2nccn2C)C1C (stereo not drawn),-4.4% (inactive)
6,CCOC(=O)c1nc(N)sc1C(=O)OCC,4.2% (inactive)
7,Cc1nnc(SCC(=O)N2CCN(c3ccccc3)CC2)n1-c1ccccc1,1.8% (inactive)
8,COc1ccc(/C=C2\CCCC3C2=NN(C(=O)c2scnc2C)C3c2ccc(OC)cc2)cc1 (stereo not drawn),83.4% (active)
9,CC(=O)N1CCN(C(=O)c2cccc(S(=O)(=O)Nc3ccc(C)cc3)c2)CC1,0.3% (inactive)
10,O=C(COc1ccc(S(=O)(=O)NCCc2ccccc2)cc1)N1CCCC1,45.1% (inactive)
11,CCCOc1ccc(C2c3c(oc4cc(C)c(C)cc4c3=O)C(=O)N2CCCN2CCOCC2)cc1 (stereo not drawn),90.7% (active)
12,CCOC(=O)c1sc(NC(=O)CSc2nnc(-c3ccco3)o2)c(C(=O)OCC)c1C,78.6% (active)
13,COc1ccc(CCNC(=O)CSc2nc(C)nc3c2oc2ccccc23)cc1OC,58% (active)
14,CSCC[C@H](NC(=O)NCc1cccs1)C(=O)O,-6.8% (inactive)
15,CC(C)C(=O)NC(=S)Nc1ccccc1F,20.1% (inactive)
16,Cc1cc(C)nc(NC2=NCC(=O)N2c2ccc(Cl)cc2)n1,-8.5% (inactive)
17,CCOC(=O)c1c(-n2cnnn2)sc(C)c1C,10.3% (inactive)
18,CCOC(=O)c1c(C(C#N)C#N)cc(C)nc1C,41.1% (inactive)
19,Cc1ccc(CS(=O)(=O)CCC(=O)NC2CC2)cc1,-3.7% (inactive)
20,CCN(CC)S(=O)(=O)c1cc([N+](=O)[O-])ccc1NNC(=O)Nc1ccccc1,25.7% (inactive)
21,CC(=O)Cc1nsc(NC(=O)c2ccc(COc3ccc(C)cc3)o2)n1,64.4% (active)
22,O=C(NC1CCCCC1)C1c2ccccc2C(=O)N1Cc1ccco1 (stereo not drawn),6.7% (inactive)
23,COc1ccc2oc(=O)c(C(=O)O)cc2c1,-6.4% (inactive)
